Laboratory results from PubChem BioAssay AID1347426 (Functional Genomics Laboratory (NCATS/FGL), 2020).
The whole screen tested about 31,000 sequences, of which about 1,400 (4.5%) were called active. This is one part of a sample in which actives are shown more often than they occur.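 How the source made its calls: active means median seed-adjusted z-score above 1 or below -1; inactive means the rest.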

test: Novel Modifiers of Survival Motor Neuron (SMN) Protein: Gene Identification via Genome-wide siRNA Screen; details: HEK293T SMN2-luciferase reporter, siRNA knockdown, 72 h; actives lie on both sides;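 further: luminescence tracks full-length SMN protein made from the SMN2 reporter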
Method in brief: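 Luciferase signal, proportional to full-length SMN made from an SMN2 cDNA reporter in stable HEK293T cells, was read 72 h after siRNA reverse transfection. Values were expressed as MAD scores after non-targeting-control normalization and log10 conversion; seed analysis flagged off-targets.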

| Sequence | median seed-adjusted z-score |
| --- | --- |
| CGGAAGGACAGACAAGUAATT against SIGLEC9 | 0 (inactive) |
| GGGCGAGUAUUAUGACUAUTT against MYO15A | 0.0508 (inactive) |
| GGUUCUAACUUCGAAAAAUTT against DNAJC8 | -1.62 (active) |
| GAUACUCGUAUUAAGCCUATT against USP32 | 0.484 (inactive) |
| GCAAGAAUCCCUAAAGCAUTT against BAG2 | -0.87 (inactive) |
| CUCAAUCCAUAGUAAGUAUTT against ZNF678 | 0.172 (inactive) |
| GCAGAUGACUACAACUUUATT against E2F5 | -0.628 (inactive) |
| GGAGAUACCUGGUCUCUUUTT against ADAM21 | 0 (inactive) |
| CAAGAAUGUUACUAACAAUTT against TPM4 | -0.407 (inactive) |
| CGAUAACGACAGUAAAUCATT against CACNA2D1 | -0.541 (inactive) |
| CCCUCUACCUCGUCCGAAUTT against SIRPA | -0.153 (inactive) |
| GCAUCCCACUACUACAAAUTT against KSR2 | -0.371 (inactive) |
| GGAAUUUACAUGGUCUAUUTT against PHF6 | -0.268 (inactive) |
| GGAUCCUUCUAUACGCAUATT against SLC4A7 | 0 (inactive) |
| AACUGAACAUAGCAGAAUUTT against ZNF85 | -1.01 (active) |
| CCUGGAGCAUCGUAACAUUTT against F11 | -0.0319 (inactive) |
| CGGUAUCUAUGACACUGCATT against SLC25A5 | -0.0501 (inactive) |
| CAGUGACCUGCUUCCCUCATT against PROP1 | 0.303 (inactive) |
| CAGUUAUGUUCUACGCAGATT against KCND2 | -0.245 (inactive) |
| GCUAUUGAAAGUACACCUATT against NARG1 | -1.02 (active) |
| CUAUAGGAAUGUUGAAUAATT against WDR33 | 3.27 (active) |
| GAACUAUGAAUAAAGCUUUTT against HAGHL | -0.334 (inactive) |

| Sequence | median seed-adjusted z-score |
| --- | --- |
| GGAUGAGGUCUUCACCAAATT against NENF | -0.778 (inactive) |
| GGGCGGUCAUGGUUUUGAATT against CHST13 | -0.447 (inactive) |
| GCUCUACUAUUUCUACGAUTT against SPPL2B | 0.0324 (inactive) |
| CUUCAUAUCUCUUUACGUATT against PIGW | -0.242 (inactive) |
| GAACCACAAUGUUAACAAUTT against CYBRD1 | 0.623 (inactive) |
| CGCGCAACAUCGUCAAGUATT against LPHN1 | -1.03 (active) |
| GCAGUGUAAUGGUAUCCGATT against VLDLR | 0.0487 (inactive) |
| ACUCCAACCGUACCCUUUATT against PPT2 | 0.0334 (inactive) |
| CAAUGAAUUUUUCCGAAGATT against ITGA10 | 0.378 (inactive) |
| GGAUAUGAGUUACAUGACATT against GALNT5 | -0.279 (inactive) |
| GCACCUUCGUCCUCAACUUTT against PROC | -0.228 (inactive) |
| CAAACGUGGACUGUCCAAATT against CA4 | 0.0549 (inactive) |
| GCGACUGUCUCGACAGAUATT against HTT | -0.234 (inactive) |
| GACUUGAGCUAAAUGGUCATT against SIAH1 | 1.5 (active) |
| GGUUAACCCAGAACGUAAATT against TCP1 | -1.02 (active) |
| CCAGGUCACGAGUCAAGUATT against KTI12 | 0.0814 (inactive) |
| GAGAUUCAAAGAAUAGUAATT against RASSF6 | -0.592 (inactive) |
| GCAGGGCAGUAAUCCUCAUTT against DLX6 | 0.0275 (inactive) |
| CUGUUUAACUGUGAGAUCATT against ANP32E | -0.0648 (inactive) |
| GGAUGCACUUUGUCCGAAATT against SPATA5 | -1.04 (active) |
| GCUUAUAUGUUACCAUGGATT against COG4 | -0.508 (inactive) |
| GGAGACCAACUGCAACUUUTT against ZACN | 0.065 (inactive) |

| Sequence | median seed-adjusted z-score |
| --- | --- |
| GAAUAGACCUGAAGACAAATT against CFLAR | -0.413 (inactive) |
| AGAUGAAGCUGCAAGUGUATT against COX10 | 0.339 (inactive) |
| GGGACGAGAUGGUAAAGAATT against ATP2B2 | 1.37 (active) |
| GCCUAUGACCUUCUACUUUTT against SLC31A1 | 0 (inactive) |
| GGUGCUACGUUAGACCAGUTT against SNRPA1 | -2.71 (active) |
| GGAUUAUAUUGACAUCAGUTT against DLST | 1.16 (active) |
| GGUUUUGCACAGCGAGGAATT against B3GALT4 | 0.233 (inactive) |
| CCAUCUUCACUGACGAGCATT against GSC | 0.17 (inactive) |
| UCUUAUCCUUUGUCGCAGATT against LMO3 | 0.496 (inactive) |
| CUAAUUCAACAUUACAUCATT against ZNF550 | 0.131 (inactive) |
| AGCCUGUAGCUUAAACUUATT against KCTD12 | 0.431 (inactive) |
| GGACCAUCCAGCUUCUGGATT against GALE | -0.153 (inactive) |
| GGGCUGAUGUUAUCAACUUTT against CNTNAP2 | -0.196 (inactive) |
| GGCUUUGAAUUCAAUCUAUTT against GPR149 | -0.186 (inactive) |
| CCUUGAUAGUGGUCGGGAATT against OSBPL3 | 0.0159 (inactive) |
| CAUUGUCUAUCAUCGCAAATT against NEB | 0.0485 (inactive) |
| GCAUCGUGGGCAUAGCGUATT against PCSK6 | 0 (inactive) |
| CUAAGACCAGUAUAGUAAATT against ARF6 | -0.805 (inactive) |
| GCUCUUCGAGAGAACCUGUTT against TUBG1 | 0.618 (inactive) |
| GUACUUCCAUAGACAGGAATT against CECR1 | 0.00187 (inactive) |
| CUUUAUGACUUAGAGUUAATT against BAAT | 0.641 (inactive) |
| GUGACCAUCUUGGACAUUATT against CELSR1 | -0.466 (inactive) |

| Sequence | median seed-adjusted z-score |
| --- | --- |
| UCAACCUCAUGGACUUUAATT against SLC5A5 | 1.01 (active) |
| CAUGGAACAUUGUGAGAAATT against RPS6KB1 | 1.4 (active) |
| GCAUCUGCGAUGUGAGGAATT against RYBP | 0.831 (inactive) |
| UGCUUAUGAUCAACAUUUATT against LSM3 | -1.36 (active) |
| GACUAAAUCAGUUACCGAATT against MED17 | -2.06 (active) |
| GCAUCAUCCAGAGACUGCATT against CCL19 | 0.0364 (inactive) |
| GGCUGUACUUCGUCAUGGATT against PRKCA | -0.249 (inactive) |
| GCCCAGUUGCUUAACGAAUTT against ACVR2A | -0.22 (inactive) |
| ACUUGGAUCAUUUCCCUGATT against SLC13A5 | 0 (inactive) |
| CCCUAUCAGUCCAAUGGAATT against PRDM4 | 0.0804 (inactive) |
| CCUCAACAGUGUCUACAUUTT against LYL1 | -0.118 (inactive) |
| AUGUACAAGUGUCAGCUAATT against VEGFC | -0.41 (inactive) |
| CAAACAUCCAUAUCUAUGATT against NMT1 | 0.18 (inactive) |
| CCACGAAGAAUGGAUUGAATT against TRIO | 0.42 (inactive) |
| CCAUCUACAUCAGAGUCCATT against BTN1A1 | 0.291 (inactive) |
| GCUGAGAUUUUCAAUAAGATT against NR1H4 | -0.056 (inactive) |
| UCCCAGUGAUUAUACGUUATT against ARPC4 | -0.211 (inactive) |
| CCAAGACGAUGAGAGUAUATT against UGCGL2 | -0.456 (inactive) |
| GGACCUCCCUUCAACAUCATT against DYSF | -0.23 (inactive) |
| CCACGUCUCUGGAGAGUUUTT against ALAD | 0.0952 (inactive) |
| GAUGAUAUUUAUUCACCAATT against ZBTB25 | 0 (inactive) |
| GAGACCUAACUGUACGUGATT against TSG101 | 1.48 (active) |

| Sequence | median seed-adjusted z-score |
| --- | --- |
| AGAUUAUCAUAUUGGGUGATT against RAB7B | 0 (inactive) |
| CCACCUUCCUUAUCGACAUTT against FZD8 | -0.177 (inactive) |
| GGCUCCUCCUUGUACUCAATT against FOXO3 | -0.712 (inactive) |
| GGGUUCCAGUAACCAGUGATT against RPP21 | -1.09 (active) |
| CUAUACUCUUCGCUCCUAUTT against SIGMAR1 | -1.4 (active) |
| CGAAUUCAGGUCAACAAUATT against TRERF1 | -0.0952 (inactive) |
| CCAUGUGAGUGUAAGCAGUTT against ZNF490 | 0.00954 (inactive) |
| GAUCGUCUGCUGAAUACAATT against NASP | 0.133 (inactive) |
| GGACGAUCACUGUUGUGCATT against RBM22 | 0.0259 (inactive) |
| GCAUCGCAAGAGCUGCAAATT against DPYD | -0.112 (inactive) |
| CCAUGGCAGUACCAACUAGTT against CREM | -2.37 (active) |
| ACCUCUACGUGGUCAGCUATT against DPP9 | -0.224 (inactive) |
| GCAUCCUCAUCAACCGCAATT against SAPS1 | 1.16 (active) |
| GAGUUCUACUUGUCCAAUUTT against ZDHHC20 | -0.936 (inactive) |
| GCAUCUCAUCGGAAGAGGATT against MAP3K12 | -0.6 (inactive) |
| CGCCUUAUACUUUACCAAATT against MGC16703 | 0.55 (inactive) |
| GGAUCAUGACCUAUGCUAATT against AKAP3 | 0.0138 (inactive) |
| CUGGAAGUGUUAUUCCUAATT against FOXD4L1 | 0.271 (inactive) |
| AAUUUUCCUGUGAUAGAAATT against PATE1 | 1.21 (active) |
| GAAGAGCCGUAUGAUCGAATT against ZNF432 | -0.124 (inactive) |
